pAkt inh: inhibitors of Akt phosphorylation | Neuro2A IGF-stimulated pAkt S473 HTRF, 20 min; hits give low values | activity change, % for hits at 50 µM | 360,000 compounds, 0.32% hits | AID 651550; in the data active = activity change below about -80%; inconclusive = mostly about -51% to -80%
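Neuro2A cells (4,500/well, DMEM with 0.5% FBS) were treated with compound at a single 50 µM final concentration, stimulated with 6 nM IGF for 20 min at 37 °C, and lysed. Phospho-Akt Ser473 was read by HTRF as 665/615 ratio ×10^4.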
Glioma ERSR ind: inducers of ER stress response in human glioma cells | Potency, µM, usual class: activators | U87-MG GRP78 promoter luciferase reporter, 16 h | 420,000 compounds, 0.02% hits; active = well fitted curve in the direction sought with a large enough effect; inconclusive = small, poorly fitted or top-dose-only effect, or another doubt; inactive = no such curve, though single readings can be large; an effect the other way counts as inactive or inconclusive; note: series mostly up to about 76 µM; nearly all actives have a fitted effect of over 35% in size
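ERSR induction read as luciferase luminescence (Bright-Glo, 10 min at room temperature) in stably transfected human U87-MG glioma cells exposed to compounds for 16 h, using GRP78 as sensor.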
Six1-Eya2 inh: Six1/Eya2 interaction inhibition; Q15475+O00167; AlphaScreen GST-Six1/His-Eya2 binding, biochemical; hits give low values; activity change, % (no concentration beside the values); 360,000 compounds, 0.56% hits
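Six1/Eya2 binding was read as AlphaScreen signal after compounds were pinned into GST-Six1 plus His-tagged Eya2 (5X stock 250/500 nM) in pH 8.0 Tris/NaCl/TCEP buffer, beads added, then incubated 1 h, 37 C, dark.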
CtBP-E1A inh: CtBP/E1A binding inhibition; AlphaScreen GST-E1A/His-CtBP binding, 1536-well; hits give low values; activity change, % (concentration not given with the values); 340,000 compounds, 0.49% hits
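AlphaScreen with 125 nM GST-E1A and 125 nM His-CtBP (5X stocks) in Tris pH 8.0, 300 mM NaCl, BSA, Tween 20, TCEP. Compounds preincubated 2 h at 37 deg C, then glutathione donor/nickel acceptor beads added for 1 h at 37 deg C in dark.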
RGS4 inhibitor: human RGS4 inhibition; P49798; Transcreener GDP fluorescence polarization, RGS4-accelerated GTP hydrolysis; Potency, µM (series often up to 114 µM), most hits filed as inhibitors; 390,000 compounds, 0.039% hits; active = well fitted curve in the direction sought with a large enough effect; inconclusive = small, poorly fitted or top-dose-only effect, or another doubt; inactive = no such curve, though single readings can be large; an effect the other way counts as inactive or inconclusive; note: nearly all actives have a fitted effect of over 75% in size
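MLSMR compounds (23 nl, pin-transferred) preincubated 10 min at room temperature with a 500nM (2x) first reagent, then RGS4 at 900nM (2x) plus Transcreener GDP mix added; fluorescence polarization (620/688 nm) read before and after 90 min at 30 °C.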
Each line names hits and unclear results; the compound was inactive in the other large screens. Compounds with a hit are over-represented: about 0.88% of the library has one in this group of screens. Cut-off read from the data, not from the text of the source, unless noted: active = activity change below about -65%; inconclusive = mostly about -30% to -63%; inactive = weaker than that.

COc1ccc(OC)c2c(N3CCN(C)CC3)cc(C(F)(F)F)nc12	none
COc1cc(C(=O)Nc2cccc(-c3nnc(-c4ccco4)o3)c2)ccc1OC(C)=O	Six1-Eya2 inh -86, CtBP-E1A inh inconclusive
CCOc1ccc(CCNS(=O)(=O)c2cnc[nH]2)cc1OCC	pAkt inh -132%
Cc1ccc(C2OCC3(CO2)COC(c2ccc(C)cc2)OC3)cc1 (stereo not given)	none
O=C(O)c1ccnc(C(=O)O)c1	Six1-Eya2 inh -69, CtBP-E1A inh inconclusive
Cc1ccccc1N=Nc1c(C)[nH]n(-c2ccccc2)c1=O	none
CCOc1cc2c(C#N)c(N3CCCC3)nc(N)c2c(N)n1	none (no result: CtBP-E1A inh)
COc1cc([N+](=O)[O-])cc(/C=N/NC(=O)CSc2nnc(-c3ccccc3)n2C)c1O	none
CCOC(=O)c1ccc(NC(=O)CSc2nc(N)c(NC(=O)c3ccc(Br)o3)c(=O)[nH]2)cc1	Six1-Eya2 inh -79, CtBP-E1A inh inconclusive
Cc1cccc(C)c1NC(=O)CSc1nnc(-c2ccco2)c(-c2ccco2)n1	Six1-Eya2 inh -67, RGS4 inhibitor inconclusive
CCOc1ccc(C(=O)CCNC(Cc2cnc[nH]2)C(=O)O)cc1 (stereo not given)	Six1-Eya2 inh inconclusive, CtBP-E1A inh -66
O=C1CCc2cc(-c3csc(-c4ccc(O)cc4)n3)ccc2N1	none (no result: pAkt inh, Six1-Eya2 inh, CtBP-E1A inh, RGS4 inhibitor)
O=C(O)c1ccccn1	Six1-Eya2 inh inconclusive, CtBP-E1A inh -66
CCOc1cc(/C=N/NC(=O)c2cccs2)cc([N+](=O)[O-])c1O	Six1-Eya2 inh -86.8 (no result: CtBP-E1A inh)
COc1ccc(OC)c2c(N3CC(C)OC(C)C3)cc(C(F)(F)F)nc12 (stereo not given)	pAkt inh -114%
Brc1cc(Br)c[n+](CCc2ccccc2)c1	none (no result: pAkt inh, Six1-Eya2 inh, CtBP-E1A inh, RGS4 inhibitor)
COc1ccccc1NC(=O)C(=O)N1N=C(C(C)C)CC1(O)C(F)(F)F (stereo not given)	none
COc1cc(C(=O)Nc2ccc(S(=O)(=O)Nc3nccc(C)n3)cc2)cc(OC)c1OC	Glioma ERSR ind 32µM
COc1ccccc1/C=C/c1cnccn1	none (no result: pAkt inh, Six1-Eya2 inh, CtBP-E1A inh, RGS4 inhibitor)
OC(c1cccnc1)c1ccc2c(c1)CN(Cc1ccc(-c3ccccc3Cl)o1)CCO2 (stereo not given)	none (no result: pAkt inh, Six1-Eya2 inh, CtBP-E1A inh, RGS4 inhibitor)
O=C(OCC(=O)N1CCN(c2ccccc2)CC1)c1cccc(Cl)c1	pAkt inh -113%
COc1cc([N+](=O)[O-])cc(/C=N/NC(=O)c2cncc(Br)c2)c1O	Six1-Eya2 inh -92.9, CtBP-E1A inh -89.7
CCc1cc(C(=O)COc2ccc(F)cc2)c(O)cc1O	none (no result: CtBP-E1A inh)
Cc1c(O)ccc(C(=O)COc2ccc(F)cc2)c1O	pAkt inh -89%
CC(N)c1csc(Nc2nccc(C(F)(F)F)n2)n1 (stereo not given)	Six1-Eya2 inh inconclusive, CtBP-E1A inh inconclusive (no result: RGS4 inhibitor)
COc1cc(C(=O)Nc2ccc(-c3nnc(-c4ccco4)o3)cc2)cc(OC)c1OC	pAkt inh -102%
Oc1cc(-c2nc3ccccc3s2)cc2c1OCCN(Cc1cn[nH]c1-c1ccc(Cl)cc1)C2	none (no result: pAkt inh, Six1-Eya2 inh, CtBP-E1A inh, RGS4 inhibitor)
COc1ccccc1C(=O)N[C@@H]1c2ccccc2C2(CCN(Cc3cccnc3)CC2)[C@H]1O	none (no result: pAkt inh, Six1-Eya2 inh, CtBP-E1A inh, RGS4 inhibitor)
CC(=NC1CC1)c1c(-c2ccccc2)[nH]n(-c2nc3ccccc3s2)c1=O	none
COc1cccc(NC(=O)CCc2c(C)nc3nc(CNC(=O)c4cccc(F)c4)nn3c2C)c1	Six1-Eya2 inh inconclusive, CtBP-E1A inh -76
CCCc1cc(=O)[nH]c(SCC(N)=O)n1	pAkt inh -125%
CC(=O)c1ccc(-c2ccc3c4c(ccc3c2)OC(CNC(=O)C(C)N2CCOCC2)C4)s1 (stereo not given)	none (no result: pAkt inh, Six1-Eya2 inh, CtBP-E1A inh, RGS4 inhibitor)
COCC(=O)Nc1cc(C(=O)N2CCN(c3ccccc3)C(=O)C2)cc2nc(-c3ccccc3)n(C)c12	none (no result: pAkt inh, Six1-Eya2 inh, CtBP-E1A inh, RGS4 inhibitor)
NC1=NN=C(N2N=C(c3ccc(Br)cc3)CC2(O)C(F)(F)F)n2ncnc2C1 (stereo not given)	Six1-Eya2 inh inconclusive
c1ccc(C2=NN(c3ccccc3)CC2)cc1	none (no result: CtBP-E1A inh)
Cc1ccc(-c2nn3c(C)nnc3c3ccccc23)cc1S(=O)(=O)N1CCN(CCO)CC1	none
Nc1cc(C(=O)O)c(N)c2c1C(=O)c1ccccc1C2=O	Six1-Eya2 inh -80, CtBP-E1A inh -92

Compound activity (PubChem)
